Measured values reported in publication PMC7862700, “An all-to-all approach to the identification of sequence-specific readers for epigenetic DNA modifications on cytosine”.

What was measured:
Assay in all cases: DAPPL (digital affinity profiling via proximity ligation, sequencing); 10 mM Tris-HCl pH 7.5, 50 mM NaCl, 1 mM DTT, 4% glycerol, room temperature, 30 min; GST-TFs on glutathione beads, 16-mer random dsDNA library, 0.1% formaldehyde crosslink after washing; high values mean tight binding
FEV = target: T1, FEV (Homo sapiens, UniProt Q99581 1-238); conditions: protein: recombinant; tags: N-terminal GST; dsDNA, one strand shown
T1 sequence: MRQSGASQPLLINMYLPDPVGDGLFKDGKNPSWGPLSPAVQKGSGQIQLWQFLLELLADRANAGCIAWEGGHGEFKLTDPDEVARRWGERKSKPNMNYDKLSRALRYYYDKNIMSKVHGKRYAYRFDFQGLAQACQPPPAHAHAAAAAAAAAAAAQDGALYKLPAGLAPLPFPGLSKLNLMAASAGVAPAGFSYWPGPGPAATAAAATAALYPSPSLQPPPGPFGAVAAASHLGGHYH
Summary of the method: (§1)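 Yeast served to express human transcription factors as GST fusions, which were then captured on glutathione beads and labelled with DNA barcodes. Pooled with a tag-only sample, they were incubated with 200 nmole of a 16-mer random double-stranded DNA library for 30 min at room temperature in Tris/NaCl/DTT/glycerol buffer, washed, crosslinked with 0.1% formaldehyde, ligated by proximity, amplified by PCR and sequenced. Dividing each hexamer's read frequency for a factor by its frequency for the tag-only sample gives the binding signal.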

ETV5 = ETV5 (Homo sapiens, UniProt P41161 1-510); conditions: protein: recombinant; tags: N-terminal GST; dsDNA, one strand shown
Summary of the method: as §1

HSF1 = HSF1 (Homo sapiens, UniProt Q00613 1-529); conditions: protein: recombinant; tags: N-terminal GST; chain copies: 3; dsDNA, one strand shown
Summary of the method: as §1

SPIC = target: T2, SPIC (Homo sapiens, UniProt Q8N5J4 1-248); conditions: protein: recombinant; tags: N-terminal GST; dsDNA, one strand shown
T2 sequence: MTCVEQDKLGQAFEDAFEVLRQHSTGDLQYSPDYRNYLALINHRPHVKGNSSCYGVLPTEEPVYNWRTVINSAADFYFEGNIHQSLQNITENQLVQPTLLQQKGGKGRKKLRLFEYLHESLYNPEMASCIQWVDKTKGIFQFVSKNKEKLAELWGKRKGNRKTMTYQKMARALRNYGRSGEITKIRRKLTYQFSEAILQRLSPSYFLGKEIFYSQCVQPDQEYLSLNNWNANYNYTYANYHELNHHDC
Summary of the method: as §1

ELF4 = ELF4 (Homo sapiens, UniProt Q99607 1-663); conditions: protein: recombinant; tags: N-terminal GST; dsDNA, one strand shown
Summary of the method: as §1

ELK4 = target: T3, ELK4 (Homo sapiens, UniProt P28324-2 1-405); conditions: protein: recombinant; tags: N-terminal GST; dsDNA, one strand shown
T3 sequence: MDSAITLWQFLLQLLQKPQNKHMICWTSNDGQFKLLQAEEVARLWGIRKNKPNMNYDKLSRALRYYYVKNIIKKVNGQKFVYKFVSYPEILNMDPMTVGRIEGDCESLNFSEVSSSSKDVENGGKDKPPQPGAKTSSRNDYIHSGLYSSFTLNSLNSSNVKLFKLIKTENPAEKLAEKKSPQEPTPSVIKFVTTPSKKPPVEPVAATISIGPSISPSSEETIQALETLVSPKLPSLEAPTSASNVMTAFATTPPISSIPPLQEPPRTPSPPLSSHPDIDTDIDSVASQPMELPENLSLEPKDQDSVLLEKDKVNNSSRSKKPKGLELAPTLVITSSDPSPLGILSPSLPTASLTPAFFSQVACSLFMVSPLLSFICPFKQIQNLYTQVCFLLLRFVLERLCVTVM
Summary of the method: as §1

ETV2 = target: T4, ETV2 (Homo sapiens, UniProt O00321 1-342); conditions: protein: recombinant; tags: N-terminal GST; dsDNA, one strand shown
T4 sequence: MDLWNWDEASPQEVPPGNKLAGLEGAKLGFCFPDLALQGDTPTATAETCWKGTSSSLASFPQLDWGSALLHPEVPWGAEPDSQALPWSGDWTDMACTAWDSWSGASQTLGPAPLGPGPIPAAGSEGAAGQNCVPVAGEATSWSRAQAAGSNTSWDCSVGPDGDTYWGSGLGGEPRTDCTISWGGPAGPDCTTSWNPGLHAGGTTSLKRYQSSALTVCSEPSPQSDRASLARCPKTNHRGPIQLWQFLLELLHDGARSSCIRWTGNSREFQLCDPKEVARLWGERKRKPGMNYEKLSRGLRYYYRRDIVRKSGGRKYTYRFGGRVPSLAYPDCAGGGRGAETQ
Summary of the method: as §1

ELF3 = target: T5, ELF3 (Homo sapiens, UniProt P78545 1-371); conditions: protein: recombinant; tags: N-terminal GST; dsDNA, one strand shown
T5 sequence: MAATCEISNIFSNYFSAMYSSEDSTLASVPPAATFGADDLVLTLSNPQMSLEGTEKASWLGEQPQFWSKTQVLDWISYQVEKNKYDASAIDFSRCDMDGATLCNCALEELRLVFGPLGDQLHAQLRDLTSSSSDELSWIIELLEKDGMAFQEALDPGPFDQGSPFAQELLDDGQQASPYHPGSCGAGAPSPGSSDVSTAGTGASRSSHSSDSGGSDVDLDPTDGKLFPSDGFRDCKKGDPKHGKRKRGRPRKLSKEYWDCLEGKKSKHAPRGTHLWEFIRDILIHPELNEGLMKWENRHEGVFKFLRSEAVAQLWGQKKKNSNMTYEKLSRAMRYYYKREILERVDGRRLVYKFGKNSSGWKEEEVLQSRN
Summary of the method: as §1

CRX = CRX (Homo sapiens, UniProt O43186 1-299); conditions: protein: recombinant; tags: N-terminal GST; dsDNA, one strand shown
Summary of the method: as §1

ETV1 = ETV1 (Homo sapiens, UniProt P50549 1-477); conditions: protein: recombinant; tags: N-terminal GST; dsDNA, one strand shown
Summary of the method: as §1

ERF = target: T6, ERF (Homo sapiens, UniProt P50548 1-548); conditions: protein: recombinant; tags: N-terminal GST; dsDNA, one strand shown
T6 sequence: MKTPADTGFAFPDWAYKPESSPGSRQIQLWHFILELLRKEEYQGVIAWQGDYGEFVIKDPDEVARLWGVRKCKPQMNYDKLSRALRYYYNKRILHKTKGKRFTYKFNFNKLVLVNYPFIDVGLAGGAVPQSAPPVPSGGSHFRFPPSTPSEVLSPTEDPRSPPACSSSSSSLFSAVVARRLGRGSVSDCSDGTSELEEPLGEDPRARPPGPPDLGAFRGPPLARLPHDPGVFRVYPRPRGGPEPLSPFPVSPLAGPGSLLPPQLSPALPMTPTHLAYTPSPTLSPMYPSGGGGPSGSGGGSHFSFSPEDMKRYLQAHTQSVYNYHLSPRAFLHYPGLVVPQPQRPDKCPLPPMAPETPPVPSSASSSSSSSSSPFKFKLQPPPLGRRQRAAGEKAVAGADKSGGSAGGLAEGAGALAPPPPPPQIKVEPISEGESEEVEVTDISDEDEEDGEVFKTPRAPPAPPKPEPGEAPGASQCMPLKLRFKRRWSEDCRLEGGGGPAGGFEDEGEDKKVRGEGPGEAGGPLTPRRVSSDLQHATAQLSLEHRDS
Summary of the method: as §1

ETV3L = target: T7, ETV3L (Homo sapiens, UniProt Q6ZN32 1-361); conditions: protein: recombinant; tags: N-terminal GST; dsDNA, one strand shown
T7 sequence: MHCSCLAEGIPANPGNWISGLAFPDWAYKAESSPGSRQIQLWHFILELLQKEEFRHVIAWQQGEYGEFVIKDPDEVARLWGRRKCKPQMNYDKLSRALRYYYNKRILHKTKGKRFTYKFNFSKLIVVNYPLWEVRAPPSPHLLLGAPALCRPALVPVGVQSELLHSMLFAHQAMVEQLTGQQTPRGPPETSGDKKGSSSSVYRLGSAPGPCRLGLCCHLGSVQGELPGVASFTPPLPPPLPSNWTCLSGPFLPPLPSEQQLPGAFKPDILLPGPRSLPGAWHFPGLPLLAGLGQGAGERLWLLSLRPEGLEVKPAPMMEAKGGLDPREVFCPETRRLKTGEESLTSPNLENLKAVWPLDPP
Summary of the method: as §1

ETS2 = target: T8, ETS2 (Homo sapiens, UniProt P15036 1-469); conditions: protein: recombinant; tags: N-terminal GST; dsDNA, one strand shown
T8 sequence: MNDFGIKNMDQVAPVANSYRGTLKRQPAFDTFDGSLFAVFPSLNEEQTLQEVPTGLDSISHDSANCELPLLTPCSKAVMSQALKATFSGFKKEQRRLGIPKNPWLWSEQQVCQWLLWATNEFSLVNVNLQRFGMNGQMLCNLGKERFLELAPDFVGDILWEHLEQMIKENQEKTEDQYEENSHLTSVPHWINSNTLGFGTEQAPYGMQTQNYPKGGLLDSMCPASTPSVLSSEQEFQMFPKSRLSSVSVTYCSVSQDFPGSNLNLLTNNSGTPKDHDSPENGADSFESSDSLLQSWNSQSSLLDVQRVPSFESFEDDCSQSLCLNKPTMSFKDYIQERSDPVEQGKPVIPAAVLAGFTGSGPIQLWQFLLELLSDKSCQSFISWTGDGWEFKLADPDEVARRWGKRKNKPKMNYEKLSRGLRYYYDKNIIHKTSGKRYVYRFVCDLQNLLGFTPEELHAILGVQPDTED
Summary of the method: as §1

SPDEF = target: T9, SPDEF (Homo sapiens, UniProt O95238 1-335); conditions: protein: recombinant; tags: N-terminal GST; dsDNA, one strand shown
T9 sequence: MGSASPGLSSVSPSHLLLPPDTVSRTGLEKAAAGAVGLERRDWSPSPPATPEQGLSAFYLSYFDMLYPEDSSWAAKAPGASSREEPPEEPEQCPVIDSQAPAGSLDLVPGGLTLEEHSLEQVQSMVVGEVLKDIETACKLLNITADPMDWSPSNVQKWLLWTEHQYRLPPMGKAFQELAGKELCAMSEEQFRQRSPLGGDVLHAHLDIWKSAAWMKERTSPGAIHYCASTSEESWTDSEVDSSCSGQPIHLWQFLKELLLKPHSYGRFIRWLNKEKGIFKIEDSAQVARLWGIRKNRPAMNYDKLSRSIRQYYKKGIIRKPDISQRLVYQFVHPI
Summary of the method: as §1

ELF5 = target: T10, ELF5 (Homo sapiens, UniProt Q9UKW6-2 1-255); conditions: protein: recombinant; tags: N-terminal GST; dsDNA, one strand shown
T10 sequence: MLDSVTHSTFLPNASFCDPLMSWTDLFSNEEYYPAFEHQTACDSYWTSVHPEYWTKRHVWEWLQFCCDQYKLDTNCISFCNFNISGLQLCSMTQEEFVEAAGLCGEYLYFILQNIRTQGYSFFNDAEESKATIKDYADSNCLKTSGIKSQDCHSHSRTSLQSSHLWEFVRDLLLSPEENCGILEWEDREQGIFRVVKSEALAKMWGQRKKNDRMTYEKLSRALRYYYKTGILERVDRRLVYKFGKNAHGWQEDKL
Summary of the method: as §1

ETV3 = target: T11, ETV3 (Homo sapiens, UniProt P41162-2 1-143); conditions: protein: recombinant; tags: N-terminal GST; dsDNA, one strand shown
T11 sequence: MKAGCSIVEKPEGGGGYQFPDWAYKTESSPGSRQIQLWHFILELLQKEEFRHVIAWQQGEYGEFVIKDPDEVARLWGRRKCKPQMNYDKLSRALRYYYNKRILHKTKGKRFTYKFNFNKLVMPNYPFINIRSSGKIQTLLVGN
Summary of the method: as §1

ETV6 = ETV6 (Homo sapiens, UniProt P41212 1-452); conditions: protein: recombinant; tags: N-terminal GST; dsDNA, one strand shown
Summary of the method: as §1

Chain of HSF1 (Q00613 whole entry): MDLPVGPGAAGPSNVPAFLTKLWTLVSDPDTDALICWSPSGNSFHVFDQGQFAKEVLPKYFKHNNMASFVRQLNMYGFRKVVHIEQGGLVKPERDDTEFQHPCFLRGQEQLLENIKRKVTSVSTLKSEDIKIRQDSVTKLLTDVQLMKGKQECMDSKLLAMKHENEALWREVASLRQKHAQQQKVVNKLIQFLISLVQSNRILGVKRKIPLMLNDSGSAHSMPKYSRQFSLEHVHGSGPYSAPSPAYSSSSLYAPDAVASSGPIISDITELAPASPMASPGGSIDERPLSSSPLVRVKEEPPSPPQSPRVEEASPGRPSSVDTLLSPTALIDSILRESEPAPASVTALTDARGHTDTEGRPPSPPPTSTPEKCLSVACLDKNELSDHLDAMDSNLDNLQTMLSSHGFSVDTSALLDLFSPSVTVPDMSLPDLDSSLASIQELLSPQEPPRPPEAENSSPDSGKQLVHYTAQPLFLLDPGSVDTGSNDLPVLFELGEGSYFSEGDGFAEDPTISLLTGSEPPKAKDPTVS
Chain of ETV5 (P41161 whole entry): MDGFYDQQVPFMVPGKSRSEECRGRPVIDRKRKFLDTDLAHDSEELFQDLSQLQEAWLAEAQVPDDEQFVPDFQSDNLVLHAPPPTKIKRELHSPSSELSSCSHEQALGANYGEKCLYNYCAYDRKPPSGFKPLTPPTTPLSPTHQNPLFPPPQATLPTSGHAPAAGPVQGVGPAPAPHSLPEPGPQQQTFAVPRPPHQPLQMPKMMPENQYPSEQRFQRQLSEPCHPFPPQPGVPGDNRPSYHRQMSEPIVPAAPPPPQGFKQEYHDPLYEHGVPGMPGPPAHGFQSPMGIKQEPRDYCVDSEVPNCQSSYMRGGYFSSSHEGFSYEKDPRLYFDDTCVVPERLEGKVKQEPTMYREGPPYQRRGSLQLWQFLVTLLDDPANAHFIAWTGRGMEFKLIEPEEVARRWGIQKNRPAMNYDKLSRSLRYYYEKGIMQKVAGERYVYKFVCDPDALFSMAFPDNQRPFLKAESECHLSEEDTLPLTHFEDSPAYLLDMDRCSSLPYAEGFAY
Chain of CRX (O43186 whole entry): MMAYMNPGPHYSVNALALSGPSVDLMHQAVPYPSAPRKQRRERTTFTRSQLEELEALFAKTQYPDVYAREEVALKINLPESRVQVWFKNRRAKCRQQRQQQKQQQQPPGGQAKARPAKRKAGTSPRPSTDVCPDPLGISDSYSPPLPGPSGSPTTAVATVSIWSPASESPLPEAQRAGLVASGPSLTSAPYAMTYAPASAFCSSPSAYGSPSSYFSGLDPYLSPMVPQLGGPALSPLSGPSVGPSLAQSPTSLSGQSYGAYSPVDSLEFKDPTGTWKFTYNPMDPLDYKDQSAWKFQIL
Chain of ELF4 (Q99607 whole entry): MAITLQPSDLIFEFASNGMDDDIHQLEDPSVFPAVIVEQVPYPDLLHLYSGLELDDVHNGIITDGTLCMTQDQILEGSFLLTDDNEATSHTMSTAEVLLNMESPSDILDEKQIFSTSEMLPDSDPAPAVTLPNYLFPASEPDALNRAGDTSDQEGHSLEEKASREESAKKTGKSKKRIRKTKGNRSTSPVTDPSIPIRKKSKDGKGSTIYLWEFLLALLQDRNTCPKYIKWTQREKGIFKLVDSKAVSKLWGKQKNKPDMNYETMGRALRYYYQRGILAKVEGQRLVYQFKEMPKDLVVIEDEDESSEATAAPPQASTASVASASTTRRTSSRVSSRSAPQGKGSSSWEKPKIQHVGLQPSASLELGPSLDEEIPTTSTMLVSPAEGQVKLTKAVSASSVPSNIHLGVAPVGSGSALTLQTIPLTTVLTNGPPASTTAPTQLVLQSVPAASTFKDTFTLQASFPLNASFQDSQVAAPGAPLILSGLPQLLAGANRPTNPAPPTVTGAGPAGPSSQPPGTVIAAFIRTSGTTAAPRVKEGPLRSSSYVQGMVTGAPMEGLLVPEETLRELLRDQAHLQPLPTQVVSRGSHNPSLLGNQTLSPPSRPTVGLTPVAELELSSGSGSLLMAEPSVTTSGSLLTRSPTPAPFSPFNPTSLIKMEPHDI
Chain of ETV1 (P50549 whole entry): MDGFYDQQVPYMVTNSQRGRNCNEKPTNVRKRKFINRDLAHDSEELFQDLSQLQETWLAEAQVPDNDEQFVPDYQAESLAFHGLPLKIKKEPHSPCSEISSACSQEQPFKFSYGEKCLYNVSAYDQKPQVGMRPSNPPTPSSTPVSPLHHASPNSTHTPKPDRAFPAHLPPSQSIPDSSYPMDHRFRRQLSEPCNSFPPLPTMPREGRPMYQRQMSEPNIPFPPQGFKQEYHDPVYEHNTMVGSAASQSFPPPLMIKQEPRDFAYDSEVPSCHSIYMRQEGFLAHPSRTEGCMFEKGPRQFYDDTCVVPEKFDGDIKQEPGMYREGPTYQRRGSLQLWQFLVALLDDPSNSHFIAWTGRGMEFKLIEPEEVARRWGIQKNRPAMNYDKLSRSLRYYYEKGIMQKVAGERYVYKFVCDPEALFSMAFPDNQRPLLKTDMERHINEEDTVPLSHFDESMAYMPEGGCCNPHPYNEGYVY
Chain of ETV6 (P41212 whole entry): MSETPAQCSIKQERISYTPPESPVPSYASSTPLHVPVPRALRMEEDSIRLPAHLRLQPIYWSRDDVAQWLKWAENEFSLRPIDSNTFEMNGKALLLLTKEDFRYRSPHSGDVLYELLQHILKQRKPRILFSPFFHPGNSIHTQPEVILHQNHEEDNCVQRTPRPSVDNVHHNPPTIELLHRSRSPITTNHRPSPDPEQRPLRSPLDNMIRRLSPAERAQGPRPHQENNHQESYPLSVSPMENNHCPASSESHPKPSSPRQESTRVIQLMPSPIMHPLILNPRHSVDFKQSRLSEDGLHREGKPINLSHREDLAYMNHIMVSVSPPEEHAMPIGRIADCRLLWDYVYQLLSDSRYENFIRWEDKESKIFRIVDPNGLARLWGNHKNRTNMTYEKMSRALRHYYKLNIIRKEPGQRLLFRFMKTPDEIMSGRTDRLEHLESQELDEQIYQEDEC

Sequence: GATCCC
- binding signal (FEV): 1.18 fold enrichment (6-mer frequency, TF over GST control)
- binding signal (ETV5): 1.13 fold enrichment (6-mer frequency, TF over GST control)
- binding signal (HSF1): 1.22 fold enrichment (6-mer frequency, TF over GST control)
- binding signal (SPIC): 1.22 fold enrichment (6-mer frequency, TF over GST control)
- binding signal (ELF4): 1.26 fold enrichment (6-mer frequency, TF over GST control)
- binding signal (ELK4): 1.2 fold enrichment (6-mer frequency, TF over GST control)
- binding signal (ETV2): 1.23 fold enrichment (6-mer frequency, TF over GST control)
- binding signal (ELF3): 1.18 fold enrichment (6-mer frequency, TF over GST control)
- binding signal (CRX): 1.32 fold enrichment (6-mer frequency, TF over GST control)
- binding signal (ETV1): 1.22 fold enrichment (6-mer frequency, TF over GST control)
- binding signal (ERF): 1.3 fold enrichment (6-mer frequency, TF over GST control)
- binding signal (ETV3L): 1.2 fold enrichment (6-mer frequency, TF over GST control)
- binding signal (ETS2): 1.11 fold enrichment (6-mer frequency, TF over GST control)
- binding signal (SPDEF): 1.27 fold enrichment (6-mer frequency, TF over GST control)
- binding signal (ELF5): 1.1 fold enrichment (6-mer frequency, TF over GST control)
- binding signal (ETV3): 1.11 fold enrichment (6-mer frequency, TF over GST control)
- binding signal (ETV6): 1.12 fold enrichment (6-mer frequency, TF over GST control)

Sequence: TCTACA
- binding signal (FEV): 1.2 fold enrichment (6-mer frequency, TF over GST control)
- binding signal (ETV5): 1.18 fold enrichment (6-mer frequency, TF over GST control)
- binding signal (HSF1): 1.39 fold enrichment (6-mer frequency, TF over GST control)
- binding signal (SPIC): 1.44 fold enrichment (6-mer frequency, TF over GST control)
- binding signal (ELF4): 1.15 fold enrichment (6-mer frequency, TF over GST control)
- binding signal (ELK4): 1.17 fold enrichment (6-mer frequency, TF over GST control)
- binding signal (ETV2): 1.18 fold enrichment (6-mer frequency, TF over GST control)
- binding signal (ELF3): 1.22 fold enrichment (6-mer frequency, TF over GST control)
- binding signal (CRX): 1.17 fold enrichment (6-mer frequency, TF over GST control)
- binding signal (ETV1): 1.16 fold enrichment (6-mer frequency, TF over GST control)
- binding signal (ERF): 1.31 fold enrichment (6-mer frequency, TF over GST control)
- binding signal (ETV3L): 1.21 fold enrichment (6-mer frequency, TF over GST control)
- binding signal (ETS2): 1.29 fold enrichment (6-mer frequency, TF over GST control)
- binding signal (SPDEF): 1.27 fold enrichment (6-mer frequency, TF over GST control)
- binding signal (ELF5): 1.19 fold enrichment (6-mer frequency, TF over GST control)
- binding signal (ETV3): 1.18 fold enrichment (6-mer frequency, TF over GST control)
- binding signal (ETV6): 1.19 fold enrichment (6-mer frequency, TF over GST control)
